High-throughput results as filed in PubChem BioAssay.
Sampled rows, rich in hits. Any-hit rate of the full collection: about 3.2%.
TMEM16A act: TMEM16A chloride channel activators or potentiators, primary screen, cell-based, HTS; Anoctamin-1 (Mus musculus), Q8BHY3; B-score at 10 µM; 340,000 compounds, 0.3% hits; HEK293 TMEM16A/YFP-H148Q/I152L, iodide quench fluorescence; active compounds read low; AID 623877, 2012;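 active means fluorescence-ratio B-score plate-corrected deviation score at least 3 library SD below zero, with starting fluorescence score within 5 deviations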;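 further: channel opened by trigger with iodide after compound preincubation; score built on the fluorescence ratio of max minus min over baseline; more negative score means more quench and so TMEM16A activation or potentiation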
CHT block: inhibitors of human choline transporter CHT | AID 488975, 2010 | B-score at 10 µM | 310,000 compounds, 0.86% hits | CHT-expressing cells, membrane potential dye, choline response; active compounds read low;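 active means B-score over 3 SD under the library average, and starting fluorescence ratio not unusually high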;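 further: choline stimulus applied at its EC90 after an EC20 pre-addition; B-score computed on integrated fluorescence ratio after choline addition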
Target sequence (Q9GZV3 whole entry, looked up): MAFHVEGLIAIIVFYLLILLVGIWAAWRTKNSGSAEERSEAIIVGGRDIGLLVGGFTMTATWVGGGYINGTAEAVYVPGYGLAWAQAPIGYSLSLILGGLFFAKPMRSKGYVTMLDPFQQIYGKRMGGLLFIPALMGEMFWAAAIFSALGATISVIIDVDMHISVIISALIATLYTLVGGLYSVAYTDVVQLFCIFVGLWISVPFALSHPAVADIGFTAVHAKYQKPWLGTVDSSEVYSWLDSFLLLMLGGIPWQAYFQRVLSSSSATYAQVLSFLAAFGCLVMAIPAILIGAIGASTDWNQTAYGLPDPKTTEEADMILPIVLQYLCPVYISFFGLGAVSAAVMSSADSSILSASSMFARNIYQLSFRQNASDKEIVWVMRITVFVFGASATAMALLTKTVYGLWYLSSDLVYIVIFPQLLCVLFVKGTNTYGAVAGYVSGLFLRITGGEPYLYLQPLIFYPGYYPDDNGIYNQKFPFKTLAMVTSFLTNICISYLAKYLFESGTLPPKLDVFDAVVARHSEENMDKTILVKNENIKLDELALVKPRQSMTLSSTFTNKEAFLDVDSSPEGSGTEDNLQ
PHOSPHO1 block: PubChem AID 1565. Phosphoethanolamine/phosphocholine phosphatase (Homo sapiens), Q8TCT1. recombinant PHOSPHO1, absorbance phosphatase assay. inhibition, % at 13.3 µM. 290,000 compounds, 1.1% hits; in the data active means inhibition above about 60%
TMEM16A inh: TMEM16A chloride channel inhibitors, primary screen, cell-based, HTS. 310,000 compounds, 1.2% hits. HEK293 TMEM16A/YFP iodide influx fluorescence, ionomycin. normalized B-score (activity score, 25-100; higher = stronger inhibition) at 10 µM;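 active means ratio plate-corrected score three or more library SD toward inhibition, starting fluorescence score within five deviations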;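 further: score derived from kinetic fluorescence span divided by baseline fluorescence per well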
HDAC3 inhib: HDAC3 deacetylase inhibitors, primary screen, biochemical, fluorescence, cell-free homogeneous; inhibition, % at 8.3 µM; recombinant HDAC3, fluorogenic peptide/trypsin coupled; 320,000 compounds, 0.15% hits; Histone deacetylase 3 (Homo sapiens), O15379; in the data active means inhibition above about 26%, passing the limit was not always enough
CHT allo act: CHT positive allosteric modulators, primary screen, cell-based, membrane potential dye, choline EC20; 310,000 compounds, 0.49% hits; B-score at 10 µM; High affinity choline transporter 1 (Homo sapiens), Q9GZV3; CHT-expressing cells; active compounds read high; LV-AA mutant CHT in HEK293 cells;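 active means initial fluorescence not abnormally high and integrated response B-score, plate-corrected, over 3 SD above library mean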
CHT block conf: CHT inhibitors, confirmation, cell-based, membrane potential dye, duplicate. 2,400 compounds, 70% hits. AID 493221, 2011. CHT activity remaining % of control (active compounds read low), % at 10 µM. CHT-expressing cells, choline membrane potential dye; LV-to-AA substituted CHT, HEK293 cells. shares compounds with CHT block;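 active means choline transporter activity left, mean of duplicates at 10 µM, below buffer-only control mean minus 3 SD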;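 further: depolarization triggered by choline at its EC90 following an EC20 pre-addition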
HEK293 CHT ctr: membrane potential effects in parental HEK293, counter-screen for CHT inhibitor project, cell-based, membrane potential dye. shares compounds with CHT block. choline response; active = decrease or increase beyond buffer ±3SD. membrane potential ratio readout (active if shifted either direction beyond buffer ±3SD; no single direction) at 10 µM. 2,400 compounds, 4% hits;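 further: parental cells lack the transporter so any hit is non-specific; ratio is peak minus trough fluorescence over baseline after EC90 choline challenge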
Large screens that a line does not name were inactive (follow-up assays come after a bar, where shown).

CCOC(=O)NNC1CC(=O)N(c2ccccc2)C1=O (centres undefined)	none
COc1cc(/C=N/NC(=O)C(=O)/C=C2\NC3(CCCC3)Cc3ccccc32)ccc1O	none
C#CCNc1c(C)c(C)nc2ncnn12	CHT block -5 | CHT block conf 23% | HEK293 CHT ctr inactive
Cc1cc(NS(=O)(=O)c2ccc(NC(=O)c3ccc(Cl)cc3Cl)cc2)no1	CHT block -9.4 | CHT block conf 13% | HEK293 CHT ctr inactive
Cc1ccc(-c2csc(Nc3ccccn3)n2)cc1	none
Cn1c(=O)c2c(nc(CN3CCOCC3)n2CCc2ccccc2)n(C)c1=O	CHT block -5 | CHT block conf inactive | HEK293 CHT ctr inactive
O=C(O/N=C(/c1ccccc1)c1ccncc1)c1cccc(F)c1	none
O=C(O)c1cnn(-c2nc(-c3ccc(Br)cc3)cs2)c1C(F)(F)F	CHT block -8.9 (no result: PHOSPHO1 block) | CHT block conf inactive | HEK293 CHT ctr inactive
c1cncc(-c2nc(N3CCOCC3)c3c4c(sc3n2)CCC4)c1	none
COc1cccc(NC(=S)NNC(=O)Cn2nc([N+](=O)[O-])cc2C)c1	none
N#Cc1c(-c2cccc([N+](=O)[O-])c2)nc2n(c1=O)CCS2	none
CC(C)[C@H](NC(=O)c1ccccc1Cl)C(=O)Nc1nc(-c2ccccn2)cs1	none
O=C(NC1CCCC1)c1ccc(COc2ccccc2Br)o1	CHT block -5.1 (no result: HDAC3 inhib) | CHT block conf inactive | HEK293 CHT ctr inactive
Cc1c(Cl)ccc2sc(NC(=O)C3CC3)nc12	none
Cc1ccc(C(=O)NNC(=S)NC(=O)COc2ccccc2)cc1	CHT block -6.1, PHOSPHO1 block 97, TMEM16A inh 25 (no result: HDAC3 inhib) | CHT block conf inactive | HEK293 CHT ctr inactive
Cn1c2ccccc2n2c(=O)cc(-c3ccccc3)c(C#N)c12	none
CCCCOc1ccc(C(=O)NCC(=O)NC2CC2)cc1	none (no result: CHT block, PHOSPHO1 block, TMEM16A inh, HDAC3 inhib, CHT allo act)
Cc1ccc2c(c1)N(CC(=O)NC1CCC(C)CC1)C(=O)CO2 (centres undefined)	CHT block -5.9 | CHT block conf inactive | HEK293 CHT ctr inactive
Cc1ccc(S(=O)CCNC(=O)Cc2ccc(Cl)cc2)cc1 (centres undefined)	none
COc1ccc(-c2csc(Cc3nnc4n3CCCCC4)n2)cc1	CHT block -5 | CHT block conf 42% | HEK293 CHT ctr inactive
Cn1c(SCc2nc3ccccc3[nH]2)nnc1-c1cccnc1	none
CCN1CCN(c2cc(C)c3cc(NC(=S)NCCCN4CCc5ccccc5C4)ccc3n2)CC1	CHT block -5.35 | CHT block conf 30.6% | HEK293 CHT ctr 2.81
CCCCNC(=O)c1ccc2c(OCC)n(CCCC)nc2c1	CHT block -7.1 | CHT block conf 57% | HEK293 CHT ctr inactive
Cc1ccc(C)c(N(C)S(=O)(=O)c2cccc3nsnc23)c1	CHT block -5.22 | CHT block conf inactive | HEK293 CHT ctr inactive
CCOC(=O)C1(CCOc2ccccc2)CCN(Cc2ccncc2)CC1	none
COc1cc(C(=O)NC2CC(C)(C)CC(C)(C)C2)ccc1OC1CCN(C(C)=O)CC1	CHT block -6.86 (no result: PHOSPHO1 block) | CHT block conf 4.8% | HEK293 CHT ctr inactive
O=C(c1cccc(-c2nnc(-c3ccccc3)o2)c1)N1CCCCC1	CHT block -6.3 | CHT block conf inactive | HEK293 CHT ctr inactive
